Data on three molecules can be found in PubChem BioAssay (EPA / NIEHS).

A short description of assay [1]: ATG_CMV_CIS: Attagene CIS-FACTORIAL HepG2 Assay for human CMV (Internal Marker) (AID 2282928).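 Further: endpoint acts as a background internal control marker rather than a target.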 Particulars: HepG2 CMV promoter reporter, transcription factor profiling; actives raise or lower the signal. In a few lines: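 After transient transfection of HepG2 with reporter transcription units driven by cis-regulatory promoters, cells receive test chemical for 24 h. Labeled reporter amplicons, digested with HpaI, are sized and quantified by capillary electrophoresis against DMSO.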

Assay [2] in a line: ATG_ISRE_CIS: Attagene CIS-FACTORIAL HepG2 Assay for human Interferon Regulatory Factor 1 (IRF1) binding to an Interferon-Stimulated Response Element (ISRE) (AID 2282948). The following applies: HepG2 ISRE cis-reporter (Attagene), mRNA transcription readout; actives raise or lower the signal. The procedure, abridged:
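Cell-based cis-reporter assay; HepG2; 24 h exposure; reporter mRNA by RT-PCR plus capillary electrophoresis fluorescence; activity in either direction scored relative to DMSO.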

A short description of assay [3]: ATG_M_32_CIS: Attagene CIS-FACTORIAL HepG2 Assay for M32 Transcription Factor (Internal Marker) (AID 2282949).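 Further: background control marker of the multiplexed CIS panel rather than a real target.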 Particulars: HepG2 Attagene cis-factorial M32 reporter, mRNA; actives raise or lower the signal. In a few lines: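 Internal background marker read-out: RT-PCR/capillary electrophoresis fluorescence of reporter transcripts from transiently transfected HepG2 cells after 24 h chemical exposure. Activity fitted bidirectionally relative to DMSO negative control.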

Assay [4] concerns the target Hepatocyte nuclear factor 6 (Homo sapiens) (UniProt Q9UBC0). Description: ATG_HNF6_CIS: Attagene CIS-FACTORIAL HepG2 Assay for human Hepatocyte Nuclear Factor 6 (HNF6) (AID 2282952). Particulars: HepG2 Attagene cis-factorial HNF6 reporter transcription; actives raise or lower the signal. The procedure, abridged:
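Cells are HepG2 carrying transiently transfected cis-promoter reporter units. Treatment lasts 24 h, after which reporter transcripts are reverse-transcribed, amplified, FAM-labelled and sized by capillary electrophoresis. DMSO serves as baseline.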

Assay [5] concerns the target Heat shock factor protein 1 (Homo sapiens) (UniProt Q00613). Description: ATG_HSE_CIS: Attagene CIS-FACTORIAL HepG2 Assay for human Heat Shock Transcription Factor 1 (HSE) (AID 2282953). The following applies: HepG2 HSE cis-reporter, Attagene RNA transcription; actives raise or lower the signal. In a few lines: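 HepG2, transient MRTU transfection, cis-promoter reporters (endogenous TF activity). 24 h compound. RNA → oligo(dT) RT → PCR → 6-FAM primer extension → HpaI cut → CE. Bidirectional fit vs DMSO.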

Assay [6] in a line: ATG_RORE_CIS: Attagene CIS-FACTORIAL HepG2 Assay for human RAR-related Orphan Receptor Element (RORE) (AID 2282959). Particulars: HepG2 Attagene cis-factorial RORE reporter, mRNA; actives raise or lower the signal. In a few lines: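 HepG2 cells carrying transiently transfected cis-regulated reporter units; RORE-driven reporter mRNA quantified 24 h post-dosing by RT-PCR, 6-FAM primer extension, HpaI digestion and capillary electrophoresis. Bidirectional fit versus DMSO.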

In assay [7] the target is Signal transducer and activator of transcription 3 (Homo sapiens) (UniProt P40763). Description: ATG_STAT3_CIS: Attagene CIS-FACTORIAL HepG2 Assay for human Signal Transducer and Activator of Transcription 3 (STAT3) (AID 2282963). The following applies: HepG2, Attagene cis-factorial STAT3 reporter transcription; actives raise or lower the signal. The procedure, abridged: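 Values derive from bidirectional fits relative to DMSO of reporter mRNA levels, measured by RT-PCR with capillary electrophoresis, in HepG2 cells carrying transiently transfected cis-regulated reporter units and exposed 24 h.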
Sequence of Signal transducer and activator of transcription 3 (Homo sapiens) (P40763 whole entry, looked up): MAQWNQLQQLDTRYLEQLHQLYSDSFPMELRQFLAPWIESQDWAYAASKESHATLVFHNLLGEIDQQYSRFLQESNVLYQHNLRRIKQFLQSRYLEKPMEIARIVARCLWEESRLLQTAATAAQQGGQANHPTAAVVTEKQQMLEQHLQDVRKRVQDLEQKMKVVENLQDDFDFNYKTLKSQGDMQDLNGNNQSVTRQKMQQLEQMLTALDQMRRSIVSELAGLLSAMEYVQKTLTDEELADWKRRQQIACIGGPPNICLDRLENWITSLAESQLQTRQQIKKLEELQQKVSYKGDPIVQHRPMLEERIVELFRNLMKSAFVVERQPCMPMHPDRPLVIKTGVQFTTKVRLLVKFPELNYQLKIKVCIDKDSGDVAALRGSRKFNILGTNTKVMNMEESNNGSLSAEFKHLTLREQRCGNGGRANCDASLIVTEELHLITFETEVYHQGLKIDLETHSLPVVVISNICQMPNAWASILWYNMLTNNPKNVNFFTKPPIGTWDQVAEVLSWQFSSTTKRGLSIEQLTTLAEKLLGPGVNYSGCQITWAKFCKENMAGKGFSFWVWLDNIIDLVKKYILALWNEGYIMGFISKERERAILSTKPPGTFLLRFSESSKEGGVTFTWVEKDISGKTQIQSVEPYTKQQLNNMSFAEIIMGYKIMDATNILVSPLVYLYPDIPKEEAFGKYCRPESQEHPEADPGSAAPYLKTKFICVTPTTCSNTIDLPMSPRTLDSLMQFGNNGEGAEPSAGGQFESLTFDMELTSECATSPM

Assay [8] is described as follows: ATG_TA_CIS: Attagene CIS-FACTORIAL HepG2 Assay for human TA Basal Promoter (AID 2282964). The following applies: HepG2 Attagene CIS-factorial TA basal promoter reporter; actives raise or lower the signal. The procedure, abridged:
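Read-out: fluorescent reporter-transcript fragments resolved by capillary electrophoresis after RT-PCR and HpaI digestion. Source: HepG2 cells carrying transiently transfected multi-reporter cis constructs, treated 24 h. Endpoint fitted bidirectionally relative to DMSO.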

The nature of assay [9]: ATG_TCF_b_cat_CIS: Attagene CIS-FACTORIAL HepG2 Assay for human T-Cell-Factor with beta-catenin (TCF/b-cat) (AID 2282965). The following applies: HepG2 TCF/beta-catenin cis-reporter transcription, actives raise or lower the signal. The procedure, abridged:
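Cells of the HepG2 line carry transiently transfected reporter units whose promoters respond to endogenous factors. Twenty-four hours post-dosing, reporter mRNA induction is measured by fluorescent RT-PCR and capillary electrophoresis, with DMSO as baseline.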

A short description of assay [10]: ATG_TAL_CIS: Attagene CIS-FACTORIAL HepG2 Assay for human TAL Basal Promoter (AID 2282966).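 Further: background control endpoint measuring basal TAL promoter reporter mRNA not a specific factor.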 Particulars: HepG2 Attagene cis-factorial TAL promoter reporter; actives raise or lower the signal. The procedure, abridged:
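Steps: transfect HepG2 with multiple reporter transcription units; dose 24 h; isolate RNA, reverse-transcribe, PCR-amplify, label with 6-FAM, digest with HpaI; resolve by capillary electrophoresis. Bidirectional fitting against DMSO baseline.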

Assay [11] in a line: ATG_TGFb_CIS: Attagene CIS-FACTORIAL HepG2 Assay for human Transforming Growth Factor (TGF) (AID 2282967). Particulars: HepG2 Attagene CIS TGFb reporter, mRNA transcription; actives raise or lower the signal. In a few lines: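 Transient MRTU transfection of HepG2 (FuGene 6). Dose 24 h. TriZol RNA, oligo(dT) RT, PCR, 6-FAM primer extension, HpaI cut, CE. Bidirectional fit, DMSO = baseline.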

The nature of assay [12]: ATG_VDRE_CIS: Attagene CIS-FACTORIAL HepG2 Assay for human Vitamin D Receptor Element (VDRE) (AID 2282968). Particulars: HepG2 VDRE cis-reporter transcription, actives raise or lower the signal. In a few lines: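 Cell-based multiplexed reporter format in human liver HepG2 cells, 24 h post-dose. Fluorescence from capillary electrophoresis of reporter cDNA gives the signal, with DMSO as negative control and baseline.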

The target in assay [13] is X-box-binding protein 1 (Homo sapiens) (UniProt P17861). Description: ATG_Xbp1_CIS: Attagene CIS-FACTORIAL HepG2 Assay for human X-box Binding Protein 1 (XBP1) (AID 2282972). Particulars: HepG2 XBP1 cis-element reporter, Attagene multiplex; actives raise or lower the signal. In a few lines:
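Fluorescence-labelled cDNA fragments from reporter transcripts, separated by capillary electrophoresis, give the signal. Source: HepG2 cells transfected with promoter-driven reporter units, harvested 24 h post-dose. DMSO served as reference for bidirectional curve fitting.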

For assay [14], the target named is Transcriptional activator Myb (Homo sapiens) (UniProt P10242). Description: ATG_Myb_CIS: Attagene CIS-FACTORIAL HepG2 Assay for human Myeloblastosis (Myb) Proto-Oncogene Transcription Factor (AID 2282986). The following applies: HepG2 Attagene CIS-FACTORIAL Myb reporter transcription; actives raise or lower the signal. The procedure, abridged: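 Transiently transfected HepG2 cells carrying a multiplexed cis-promoter reporter set report endogenous Myb activity after 24 h compound exposure. Reporter mRNA is read by RT-PCR with capillary electrophoresis of fluorescent products, fitted bidirectionally against DMSO.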
Sequence of Transcriptional activator Myb (Homo sapiens) (P10242 whole entry, looked up): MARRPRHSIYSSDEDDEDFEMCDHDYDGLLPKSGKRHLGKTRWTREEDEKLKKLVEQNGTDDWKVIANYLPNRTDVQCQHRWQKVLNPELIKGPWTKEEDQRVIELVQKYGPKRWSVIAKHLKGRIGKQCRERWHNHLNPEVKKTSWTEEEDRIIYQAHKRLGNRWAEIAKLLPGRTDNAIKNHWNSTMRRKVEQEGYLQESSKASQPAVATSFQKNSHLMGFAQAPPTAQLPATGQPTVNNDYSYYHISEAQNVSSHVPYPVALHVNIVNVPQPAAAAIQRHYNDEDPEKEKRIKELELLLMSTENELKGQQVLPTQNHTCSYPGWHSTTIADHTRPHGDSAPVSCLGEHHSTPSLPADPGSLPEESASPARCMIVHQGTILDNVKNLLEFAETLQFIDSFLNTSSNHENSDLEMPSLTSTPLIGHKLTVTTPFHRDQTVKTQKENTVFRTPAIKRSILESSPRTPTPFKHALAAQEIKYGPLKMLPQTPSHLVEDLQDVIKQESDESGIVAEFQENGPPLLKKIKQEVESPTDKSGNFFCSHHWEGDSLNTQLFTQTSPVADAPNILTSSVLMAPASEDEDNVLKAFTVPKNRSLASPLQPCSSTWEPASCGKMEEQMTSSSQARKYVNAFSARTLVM

The target of assay [15] is Nuclear respiratory factor 1 (Homo sapiens) (UniProt Q16656). Description: ATG_NRF1_CIS: Attagene CIS-FACTORIAL HepG2 Assay for human Nuclear Respiratory Factor 1 (NRF1) Orphan Gene (AID 2282987). The following applies: HepG2 NRF1 cis-element reporter, Attagene multiplex; actives raise or lower the signal. The procedure, abridged: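 HepG2 cells transiently transfected with multiple cis-regulated reporter units, exposed 24 h. Reporter mRNAs measured by RT-PCR, fluorescent labelling, HpaI digestion and capillary electrophoresis; bidirectional fitting against DMSO.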
Sequence of Nuclear respiratory factor 1 (Homo sapiens) (Q16656 whole entry, looked up): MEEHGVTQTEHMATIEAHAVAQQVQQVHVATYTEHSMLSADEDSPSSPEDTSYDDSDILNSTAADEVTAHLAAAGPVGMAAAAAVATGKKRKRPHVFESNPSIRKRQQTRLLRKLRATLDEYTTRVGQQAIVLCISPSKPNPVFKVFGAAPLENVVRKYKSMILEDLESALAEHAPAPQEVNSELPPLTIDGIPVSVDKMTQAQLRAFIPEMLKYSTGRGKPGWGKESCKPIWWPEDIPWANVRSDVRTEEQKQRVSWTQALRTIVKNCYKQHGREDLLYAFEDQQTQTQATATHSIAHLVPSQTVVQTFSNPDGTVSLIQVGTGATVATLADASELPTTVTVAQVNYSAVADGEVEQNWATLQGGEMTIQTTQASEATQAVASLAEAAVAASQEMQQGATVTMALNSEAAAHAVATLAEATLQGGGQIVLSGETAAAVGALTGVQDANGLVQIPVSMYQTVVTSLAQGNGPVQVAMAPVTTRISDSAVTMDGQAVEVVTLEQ

Assay [16] concerns the target Myc proto-oncogene protein (Homo sapiens) (UniProt P01106). Description: ATG_Myc_CIS: Attagene CIS-FACTORIAL HepG2 Assay for human Myelocytomatosis (Myc) Proto-Oncogene Transcription Factor (AID 2282990). The following applies: HepG2, Attagene cis-reporter transcription factor activity; actives raise or lower the signal. In a few lines:
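Fluorescence intensity of reporter-specific cDNA fragments, separated by capillary electrophoresis, gives the signal. Transfected HepG2 cells carrying cis-promoter reporter constructs are incubated with compound for 24 h; DMSO serves as baseline.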

Assay [17] in a line: ATG_NF_kB_CIS: Attagene CIS-FACTORIAL HepG2 Assay for human Nuclear Factor Kappa B (NF-kB) (AID 2282991). The following applies: HepG2 Attagene cis-factorial NF-kB reporter mRNA; actives raise or lower the signal. The procedure, abridged: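 HepG2 cells transfected with cis-promoter-driven reporter units, so endogenous transcription factor activity is measured. Reporter mRNA quantified 24 h after dosing by RT-PCR and capillary electrophoresis, with bidirectional fitting against DMSO.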

Assay [18] in a line: ATG_NRF2_ARE_CIS: Attagene CIS-FACTORIAL HepG2 Assay for human Nuclear Factor Erythroid 2 Related Factor 2 (NFR2) response to Antioxidant Response Elements (ARE) (AID 2282992). The following applies: HepG2 Attagene ARE/NRF2 reporter, transcription factor activity; actives raise or lower the signal. The procedure, abridged:
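Multiplexed reporter mRNA profiling in HepG2 after a 24 h chemical exposure. Curves fitted in both directions relative to DMSO negative control.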

Assay [19] is described as follows: ATG_Oct_MLP_CIS: Attagene CIS-FACTORIAL HepG2 Assay for human Octamer-Binding Transcription Factor (Oct) (AID 2282993). The following applies: HepG2 Attagene cis-factorial Oct reporter, mRNA; actives raise or lower the signal. The procedure, abridged: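 Transient MRTU transfection of HepG2 → 24 h compound treatment → RNA isolation, reverse transcription, PCR → 6-FAM primer extension, HpaI digest → capillary electrophoresis. Activity fitted both directions against DMSO.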

The target of assay [20] is Cellular tumor antigen p53 (Homo sapiens) (UniProt P04637). Description: ATG_p53_CIS: Attagene CIS-FACTORIAL HepG2 Assay for human p53 Transcription Factor (AID 2282994). Particulars: HepG2 p53 cis-element reporter, Attagene mRNA; actives raise or lower the signal. The procedure, abridged: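 Multiplexed reporter mRNA assay in human HepG2 liver cells; cis-regulated units report endogenous factor activity. Values come from bidirectional curve fitting against DMSO negative control after 24 h treatment.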
Sequence of Cellular tumor antigen p53 (Homo sapiens) (P04637 whole entry, looked up): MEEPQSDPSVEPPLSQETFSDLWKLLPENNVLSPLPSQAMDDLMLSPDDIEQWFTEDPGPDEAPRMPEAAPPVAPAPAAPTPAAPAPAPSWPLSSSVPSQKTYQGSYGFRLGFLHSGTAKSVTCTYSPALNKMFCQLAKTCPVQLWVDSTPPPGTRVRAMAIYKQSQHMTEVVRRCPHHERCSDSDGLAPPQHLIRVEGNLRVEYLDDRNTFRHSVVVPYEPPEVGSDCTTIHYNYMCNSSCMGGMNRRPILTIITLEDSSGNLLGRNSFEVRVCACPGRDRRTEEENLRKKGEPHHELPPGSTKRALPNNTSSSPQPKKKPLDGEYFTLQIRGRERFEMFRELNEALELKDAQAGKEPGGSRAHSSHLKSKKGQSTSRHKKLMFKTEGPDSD

Each structure is given as a SMILES string. The source made the active and inactive calls. How the source made its calls: active means hit-call score of the fitted dose curve at least 0.9, where 1 is the maximum; inactive means score below 0.9.

Sequence of Heat shock factor protein 1 (Homo sapiens) (Q00613 whole entry, looked up): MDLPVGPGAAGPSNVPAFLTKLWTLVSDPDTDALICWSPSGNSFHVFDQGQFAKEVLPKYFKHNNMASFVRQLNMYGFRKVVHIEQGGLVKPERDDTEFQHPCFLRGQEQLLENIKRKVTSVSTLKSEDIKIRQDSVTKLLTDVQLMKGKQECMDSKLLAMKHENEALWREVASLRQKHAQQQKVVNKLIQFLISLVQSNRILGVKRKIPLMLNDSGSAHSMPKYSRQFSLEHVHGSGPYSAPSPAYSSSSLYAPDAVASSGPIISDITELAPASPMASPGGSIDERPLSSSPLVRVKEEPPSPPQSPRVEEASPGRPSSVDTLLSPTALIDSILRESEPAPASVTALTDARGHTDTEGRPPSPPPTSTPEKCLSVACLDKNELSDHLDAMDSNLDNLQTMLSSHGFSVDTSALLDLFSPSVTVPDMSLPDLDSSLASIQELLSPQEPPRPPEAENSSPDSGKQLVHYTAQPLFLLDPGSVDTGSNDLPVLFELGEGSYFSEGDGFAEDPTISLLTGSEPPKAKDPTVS
Sequence of Hepatocyte nuclear factor 6 (Homo sapiens) (Q9UBC0 whole entry, looked up): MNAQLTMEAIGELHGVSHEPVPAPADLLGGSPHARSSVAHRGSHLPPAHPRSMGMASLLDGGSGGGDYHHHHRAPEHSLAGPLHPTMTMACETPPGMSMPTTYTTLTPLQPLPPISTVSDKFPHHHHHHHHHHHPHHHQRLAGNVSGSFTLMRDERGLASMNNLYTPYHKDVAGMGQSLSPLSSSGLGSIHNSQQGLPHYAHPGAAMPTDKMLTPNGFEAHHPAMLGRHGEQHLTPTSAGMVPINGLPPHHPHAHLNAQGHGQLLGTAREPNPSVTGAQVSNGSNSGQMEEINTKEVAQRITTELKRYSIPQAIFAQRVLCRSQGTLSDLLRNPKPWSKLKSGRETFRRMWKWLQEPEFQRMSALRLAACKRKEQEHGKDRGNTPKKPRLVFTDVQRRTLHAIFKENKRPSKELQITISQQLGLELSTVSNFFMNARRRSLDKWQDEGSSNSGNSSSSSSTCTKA
Sequence of Myc proto-oncogene protein (Homo sapiens) (P01106 whole entry, looked up, the tested form may be a part): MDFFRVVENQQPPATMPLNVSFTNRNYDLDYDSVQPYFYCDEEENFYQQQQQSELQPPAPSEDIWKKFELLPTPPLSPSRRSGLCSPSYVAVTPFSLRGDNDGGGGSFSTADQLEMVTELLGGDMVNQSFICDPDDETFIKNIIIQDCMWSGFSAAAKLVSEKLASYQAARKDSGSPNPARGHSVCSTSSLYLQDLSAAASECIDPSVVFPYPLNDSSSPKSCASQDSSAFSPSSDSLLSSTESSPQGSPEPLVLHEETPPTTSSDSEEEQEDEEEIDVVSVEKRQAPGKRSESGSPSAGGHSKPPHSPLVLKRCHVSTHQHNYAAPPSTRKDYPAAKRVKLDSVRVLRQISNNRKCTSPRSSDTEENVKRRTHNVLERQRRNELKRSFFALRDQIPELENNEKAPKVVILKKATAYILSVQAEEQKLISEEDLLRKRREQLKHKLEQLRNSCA
Sequence of X-box-binding protein 1 (Homo sapiens) (P17861 whole entry, looked up, the tested form may be a part): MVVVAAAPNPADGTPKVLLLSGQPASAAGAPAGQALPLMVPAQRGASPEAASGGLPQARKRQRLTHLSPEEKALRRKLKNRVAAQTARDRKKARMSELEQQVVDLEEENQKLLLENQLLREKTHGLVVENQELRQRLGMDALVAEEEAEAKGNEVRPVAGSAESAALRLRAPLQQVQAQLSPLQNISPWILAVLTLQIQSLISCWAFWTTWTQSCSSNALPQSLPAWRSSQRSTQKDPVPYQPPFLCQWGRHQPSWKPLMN

`ClCCCCCCCl`: the result in [1], in assay [2], in assay [3], in assay [4], in assay [5] and in assay [6] was inactive. In addition, the molecule was classed as inactive in assay [7], in assay [8], in [9], in assay [10], in assay [11] and in assay [12]. Further, the outcome in assay [13], in [14], in assay [15], in [16], in [17] and in [18] was inactive. Also, in assay [19], the call was inactive.
Turning to `CN1C(=O)CCS(=O)(=O)C1c1ccc(Cl)cc1` (stereo unspecified), the outcome in assay [1], in assay [3], in assay [4], in assay [5], in [6] and in assay [7] was inactive. Further, the molecule was called inactive in [8], in assay [9], in assay [10], in assay [11], in assay [12] and in assay [13]. Moreover, the molecule was classed as inactive in assay [14], in assay [15], in assay [16], in assay [17], in assay [18] and in assay [19].
As a reminder, the AC50 is the midpoint of the concentration-response curve, whichever way the signal moves. As for `Nc1ccccc1C(=O)OCCc1ccccc1`, the call in [1], in assay [2], in assay [3], in assay [4], in assay [5] and in assay [7] was inactive. In addition, the molecule was classed as inactive in [9], in assay [11], in assay [13], in assay [14], in assay [15] and in assay [16]. For the same molecule, the result in assay [17], in [19] and in [20] was inactive. For the same molecule, the AC50 is 20.8 µM (active) in assay [6], 33.4 µM (active) in [10], 22.3 µM (active) in assay [12] and 13.1 µM (active) in [18].
